Source: PubChem BioAssay (National Center for Advancing Translational Sciences (NCATS))
The full list was thinned out, with hits kept by preference.
L3MBTL1 block: blocks human L3MBTL1 | Q9Y468 | AlphaScreen L3MBTL1–H3K9me1 peptide binding | Potency, µM (doses to about 57.1 µM), inactives show at the highest dose activity, negative = inhibition, most hits filed as inhibitors | hit rate 0.66% among 230,000 | AID 485360; also: nearly all actives have a fitted effect of over 60% in size
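First, the protein-peptide complex forms for 30 min at room temperature (L3MBTL1 50 nM, biotinylated H3K9me1 peptide 75 nM). Next, compounds are pin-transferred and incubated 30 min. Finally, AlphaScreen beads are added and read after 30 min.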
RECQ1 inh-1: inhibitors of human RECQ1 DNA helicase | Potency, µM (highest dose often 57.3 µM), for inactives: top-dose activity, negative = inhibition, hits mostly inhibitors | RECQ1 DNA unwinding, red fluorescence kinetic read | P46063 | hit rate 0.54% among 240,000;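 also: plate controls were vehicle for no effect and no enzyme for full effect; nearly all actives have a fitted effect of over 30% in size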
Target sequence (P46063 whole entry, looked up): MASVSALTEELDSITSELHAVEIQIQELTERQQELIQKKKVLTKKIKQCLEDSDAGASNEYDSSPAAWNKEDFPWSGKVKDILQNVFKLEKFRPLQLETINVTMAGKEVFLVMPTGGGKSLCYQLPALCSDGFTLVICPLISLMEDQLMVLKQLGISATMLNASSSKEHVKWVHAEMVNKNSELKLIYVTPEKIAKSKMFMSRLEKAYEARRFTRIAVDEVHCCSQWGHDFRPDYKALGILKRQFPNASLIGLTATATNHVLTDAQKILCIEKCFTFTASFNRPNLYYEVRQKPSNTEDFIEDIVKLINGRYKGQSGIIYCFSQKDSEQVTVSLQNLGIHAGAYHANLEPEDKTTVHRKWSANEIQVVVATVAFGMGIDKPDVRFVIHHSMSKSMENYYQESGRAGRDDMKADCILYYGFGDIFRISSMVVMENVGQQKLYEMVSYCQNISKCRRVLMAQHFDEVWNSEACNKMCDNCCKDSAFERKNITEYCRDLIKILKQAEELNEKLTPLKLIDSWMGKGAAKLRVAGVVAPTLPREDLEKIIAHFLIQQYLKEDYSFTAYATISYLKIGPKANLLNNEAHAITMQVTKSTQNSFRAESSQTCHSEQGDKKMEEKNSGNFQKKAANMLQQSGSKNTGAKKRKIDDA
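50 nM RECQ1T1 preincubated 15 min with compound in Tris pH 8.0 buffer with MgCl2, DTT, Tween-20 and 2.5 ug/ml poly(dI-dC); started with 200 nM TAMRA/BHQ-2 forked duplex and 2 mM ATP. Unwinding read as fluorescence (525/598 nm), two reads 2 h apart.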
TDP1 block: inhibitors of human tyrosyl-DNA phosphodiesterase TDP1. Q9NUW8. recombinant TDP1, AlphaScreen DNA substrate cleavage. Potency, µM (titrated, usually from 130 µM), without a hit: at the highest dose activity change, negative = inhibition, most hits filed as inhibitors. hit rate 0.28% among 350,000. AID 485290; also: nearly all actives have a fitted effect of over 40% in size
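Tdp1 1 nM final; 15 min RT w/ cpd; substrate 15 nM, 5 min; beads 10 ug/ml, 10 min; AlphaScreen read. Neg ctrl: no enzyme.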
APEX1 inh: APE1 (human) endonuclease inhibition; recombinant APE1, TAMRA/BHQ-2 abasic DNA cleavage fluorescence; Potency, µM (titrated, usually from 65.8 µM), inactives show at the highest dose activity change, negative = inhibition, actives largely listed as inhibitors; hit rate 0.35% among 350,000; AID 2517;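 also: plate controls were vehicle for no effect and reference inhibitor for full effect; nearly all actives have a fitted effect of over 55% in size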
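Endonuclease cleavage of a quenched abasic-site DNA duplex (50 nM) by APE1 (0.75 nM) was tracked by TAMRA dequenching. Compounds were preincubated with enzyme 15 min at room temperature; data normalized to buffer-only and DMSO wells plus NSC13755 control.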
BLM inh: inhibitors of human Bloom syndrome helicase BLM; P54132; recombinant BLM DNA unwinding, fluorescence dequenching; Potency, µM (doses to about 56.1 µM), without a hit: at the highest dose activity change, negative = inhibition, hits mostly inhibitors; hit rate 0.2% among 350,000; AID 2528;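 also: plate controls were vehicle for no effect and no enzyme for full effect; nearly all actives have a fitted effect of over 35% in size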
JMJD2E inh: inhibitors of human JMJD2E histone demethylase; JMJD2E catalytic domain, FDH-coupled NADH fluorescence (FDH is formaldehyde dehydrogenase); AID 2147; Potency, µM (series often up to 57.1 µM), for the others: at the top dose activity change, negative = inhibition, usual class: inhibitors; hit rate 1.6% among 230,000; B2RXH2; active = well fitted inhibition curve with a large enough effect, not every such curve was filed as active; inconclusive = small, poorly fitted or top-dose-only effect, or another doubt; inactive = no such curve, though single readings can be large or run the other way;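 also: 0% = wells with enzyme and -100% = buffer wells without enzyme; nearly all actives have a fitted effect of over 50% in size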
RECQ1 conf: confirmation of human RECQ1 helicase inhibitors | shares compounds with RECQ1 inh-1 | RECQ1 helicase DNA unwinding, fluorescence | Potency, µM (top dose mostly 229 µM), without a hit: at the top dose activity change, negative = inhibition, hits mostly inhibitors | hit rate 28% among 610; also: nearly all actives have a fitted effect of over 45% in size
ADP FP counter: ADP displacement flagged in RECQ1 inhibitor counter-screen; shares compounds with RECQ1 inh-1; ADP fluorescence polarization displacement counterscreen; Potency, µM (top dose mostly 228 µM), without a hit: at the highest dose activity change, negative = inhibition, hits mostly inhibitors; hit rate 27% among 530; AID 2711; also: nearly all actives have a fitted effect of over 45% in size
RECQ1 inh-2: blocks human RECQ1 DNA unwinding | shares compounds with RECQ1 inh-1 | recombinant RECQ1 DNA unwinding, red fluorescence | Potency, µM (top dose mostly 119 µM), for the others: at the top dose activity, negative = inhibition, actives largely listed as inhibitors | hit rate 15% among 1,100; also: nearly all actives have a fitted effect of over 50% in size
* = called active by the depositor; i = inactive; u = inconclusive; x = no result given; [ ] = dose if it differs, or a comment. Unless noted, calls follow the shape of the dose curve; as a rule, active = well fitted curve in the direction sought with a large enough effect; inconclusive = small, poorly fitted or top-dose-only effect, or another doubt; inactive = no such curve, though single readings can be large; an effect the other way counts as inactive or inconclusive. Unless noted, % is scaled to controls: 0 for no effect and ±100 for the full control effect; potency is read from the fitted curve at half-maximal effect.

SMILES	L3MBTL1 block	RECQ1 inh-1	TDP1 block	APEX1 inh	BLM inh	JMJD2E inh	RECQ1 inh-2	others
CN(C)c1ncnc2c1NC1=C(S2)C(=NCCCC(=O)O)CC(C)(C)C1	3%	u	1%	-4%	-1%	u	x
COc1ccc(/C=N/NC(=O)c2ccncc2)cc1[N+](=O)[O-]	x	i	-1%	2%	-4%	4%	x
C/C=C/c1ccc(OCC(=O)O)c(OC)c1	-13%	-9%	3%	0%	-8%	-8%	x
CCc1ccc(OCC(=O)NC2CC(C)(C)NC(C)(C)C2)cc1	3%	u	0%	-6%	-3%	2%	13%
O=C(N=c1ccn(-c2nc3ccccc3nc2NS(=O)(=O)c2ccc(Cl)cc2)cc1)c1cccs1	x	u	x	-9%	-10%	u	-23%
Cc1c(-n2c(SC(C)C(=O)NC(N)=O)nc3ccccc3c2=O)c(=O)n(-c2ccccc2)n1C (centres undefined)	3%	-2%	4%	4%	4%	-2%	x	RECQ1 conf=1%;ADP FP counter=5%
CCC(C)C(NC(=O)OC(C)(C)C)C(=O)NC1COC2CC(n3ccc(NC(C)=O)nc3=O)OC12 (centres undefined)	x	i	9%	2%	3%	x	x
Oc1c(C=Nc2ccccc2)sc2ccccc12	6%	-11%	0%	5%	-6%	u	x
CCNc1ncc2nc(-c3ccc(F)cc3)c(=O)n(CCOC)c2n1	x	-1%	x	0%	2%	x	x
COc1ccc(C)cc1NC(=O)C(OC(=O)CNC(=O)c1cc(C)cc(C)c1)c1ccccc1 (centres undefined)	4%	-1%	3%	-10%	-3%	-1%	x
CCC(C(=O)Nc1ccc(C(C)=O)cc1)n1c(C)c2cnn(-c3ccccc3)c(=O)c2c1C (centres undefined)	x	x	5%	x	-5%	x	x
O=C(CNc1cccc2ccccc12)N/N=C/c1ccccn1	-14%	13%	7%	-3%	-8%	u	x
CCCN1CNc2c(c(=O)[nH]c(=S)n2CCc2cccc(OC)c2OC)C1	x	x	-9%	x	x	x	x
Cc1cc(C)c2cccc(N)c2n1	-5%	11%	8%	15%	-13%	u	x
CC(=O)Oc1ccc2ccccc2c1C(NC(=O)Cc1ccccc1)c1ccc(Cl)cc1 (centres undefined)	-2%	u	-2%	9%	-12%	-19%	-13%
CC(=O)c1cc2c(cc1N(C(=O)Cn1nnc3ccccc31)C(C(=O)NCCC(C)C)c1cccnc1)OCO2 (centres undefined)	2%	0%	6%	-5%	-2%	-17%	x	RECQ1 conf=-3%;ADP FP counter=5%
CC1(C)CC(=O)/C(=C(\O)CCCN2C(=O)c3ccccc3C2=O)C(=NCC(=O)O)C1	x	i	0%	15%	0%	5%	x	RECQ1 conf=-2%;ADP FP counter=2%
CCNc1ccc(Br)cc(C(=O)/C=C/c2ccc3c(c2)OCO3)c1=O	20µM*	u	-13%	u	-25%	14µM*	u
Fc1ccccc1N1CCN(c2ncnc3nc[nH]c23)CC1	x	i	x	-3%	-6%	8%	x
Cc1cccc(CNC(=O)CCCn2c(=O)c3cccn3c3ccc(F)cc32)c1	x	x	0%	x	-1%	x	x
CC1(C)CC2CC(C)(CN2S(=O)(=O)c2cccc(C(N)=O)c2)C1 (centres undefined)	1%	x	-5%	-10%	x	x	x
COc1cc(/C=N/N2C(=O)CSC2=S)ccc1O	x	u	-10%	4%	-1%	3%	u
O=C(O)CCCCCn1c(SCC(=O)Nc2ccc(F)cc2)nc2ccsc2c1=O	x	i	2%	-3%	-1%	2%	x	RECQ1 conf=5%;ADP FP counter=-4%
COc1ccc2c(c1)Cc1sc(NC(=O)c3cccs3)nc1-2	-21%[11.4 µM]	u	9%	-13%	-20%	11µM*	17%
Cc1ccc(CNC(=O)CN(C)S(=O)(=O)c2ccc3c(c2)c(=O)n(C)c(=O)n3C)cc1	x	x	3%	x	-2%	x	x
SMILES	L3MBTL1 block	RECQ1 inh-1	TDP1 block	APEX1 inh	BLM inh	JMJD2E inh	RECQ1 inh-2	others
CC1=Nc2ccccc2/C1=C\c1nc(-c2ccc(F)cc2)oc1O	x	u	2%	9%	-19%	u	u
c1csc(CNc2ncnc3ccc(-c4ccc5c(c4)OCCO5)cc23)c1	0%	x	3%	15%	x	x	x
O=C(O)c1ccc(N=C2SCC(=O)N2Cc2ccccc2)cc1	0%	-6%	-2%	3%	2%	15%	x
Cn1nc(-c2cccnc2)nc2c(=O)n(C)c(=O)nc1-2	x	x	1%	x	x	x	x
O=C(O)CCCC(=O)N1CCc2cc(S(=O)(=O)NCc3ccccc3)ccc21	-22%	-10%	-2%	9%	1%	-1%	x	RECQ1 conf=-8%;ADP FP counter=11%
Cc1ccc(S(=O)(=O)NC2=NCN(CCOC(=O)c3ccccc3)CN2)cc1	x	32µM*	4%	3%	3%	0%	1%
Cc1ccc(Nc2ccc(N)cc2S(=O)(=O)O)cc1	u	u	5%	u	-11%	u	-11%
C=CCn1c(COc2ccc(F)cc2)nnc1SCC(=O)NC(=O)NCc1ccco1	u	u	-2%	u	-29%	3%	u
Fc1cccc(F)c1/C=N/NC(=S)Nc1cccnc1	-17%	i	0%	12%	0%	-21%	x
CCCCn1c(SCC(=O)c2ccccc2)nc2ccsc2c1=O	19%	i	3%	2%	-3%	-3%	x
NS(=O)(=O)c1ccc(-c2ccc(/C=C3\SC(=S)N(C4CCS(=O)(=O)C4)C3=O)o2)cc1 (centres undefined)	x	-1%	8%	-3%	0%	-9%	x
CC1(C)CC2CC(C)(CN2S(=O)(=O)c2ccc(C(=O)Nc3cccc(S(=O)(=O)N4CCOCC4)c3)cc2)C1 (centres undefined)	-12%	-2%	-3%	-1%	-8%	0%	x	RECQ1 conf=-12%;ADP FP counter=1%
COc1ccc(Cl)cc1Nc1nc(N)c2ccccc2n1	-4%	x	x	-6%	-7%	x	x
Cc1ccc(S(=O)(=O)/N=C2/NC(=O)/C(=C/c3ccc(Br)o3)S2)cc1	u	u	x	u	-6%	-1%	u
